From PubChem BioAssay (NCATS)

test: qHTS profiling of the MIPE4 collection as inhibitors of Plasmodium falciparum (HB3) proliferation (AID 743347);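 further: plate controls were DMSO vehicle wells for no effect and artemisinin wells for full effect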; details: P. falciparum HB3 in erythrocytes, SYBR Green DNA, 72 h; at 28.5 µM (top of the series)
Summary of the method: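 Erythrocytes infected with P. falciparum (0.3% parasitemia, 2.5% hematocrit) incubated with compounds 72 h at 37 C, 5% CO2. Lysis with saponin/Triton buffer containing SYBR Green I, overnight at room temperature in the dark; DNA fluorescence (485/535 nm) normalised to 0.29 uM artemisinin and DMSO.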

SMILES	growth, % of control [%]
O=C(O)CNC(=O)c1c(O)c2ccccc2n(Cc2ccccc2)c1=O	105
COCC1(CO)C(=O)C2CCN1CC2 (centres undefined)	87.2
C=C[C@@H]1CN2CCC1C[C@H]2[C@H](O)c1ccnc2ccccc12 (some centres undefined)	21.5
CCCC[N+]1(C)[C@H]2CC(OC(=O)[C@H](CO)c3ccccc3)C[C@H]1[C@H]1O[C@H]12 (some centres undefined)	52.3
C[C@@H]1CC[C@@]2(OC1)O[C@H]1C[C@H]3[C@@H]4CC=C5C[C@@H](O[C@@H]6O[C@H](CO)[C@@H](O[C@@H]7O[C@@H](C)[C@H](O)[C@@H](O)[C@@H]7O)[C@H](O)[C@@H]6O[C@@H]6O[C@@H](C)[C@H](O)[C@@H](O)[C@@H]6O)CC[C@]5(C)[C@@H]4CC[C@]3(C)[C@@H]1[C@H]2C	28.8
CC[C@H]1C=CC=CC[C@@H](C)[C@H](O)[C@@](C)(O)C(=O)[C@@H](C)[C@H](O)[C@@H](C)C(=O)[C@@H](C)[C@H](O)[C@@H](C)C=CC(=O)O[C@@H]2[C@@H](C)[C@H](CC1)O[C@]1(CC[C@H](C)[C@H](C[C@@H](C)O)O1)[C@H]2C	8.5
CC(=Cc1csc(C)n1)[C@@H]1C[C@H]2O[C@@H]2CCC[C@H](C)[C@@H](O)[C@@H](C)C(=O)C(C)(C)[C@@H](O)CC(=O)O1	12.9
O=c1cccc2n1CC1CNC[C@H]2C1	52.1
CC1=C(O)C(=O)C=C2C1=CC=C1[C@@]2(C)CC[C@@]2(C)[C@@H]3C[C@](C)(C(=O)O)CC[C@]3(C)CC[C@]12C	8.31
C[C@]12COC(=O)C[C@@H]1CC[C@@H]1[C@H]2CC[C@@]2(C)[C@H]1CC[C@]2(C)O	93.7
Cc1ccccc1-n1c(Cn2ncc3c(N)ncnc32)nc2cccc(C)c2c1=O	53.3
C[C@]12CC[C@H]3[C@@H](CCC4=CC(=O)CC[C@@]43C)[C@H]1CC[C@H]2OC(=O)CCC1CCCC1	6.49
CC[C@@H](C(N)=O)N1CCCC1=O	78.5
CC=C(C)C(=O)O[C@H]1C(C)=C2[C@@H]3OC(=O)[C@@](C)(O)[C@@]3(O)[C@@H](OC(=O)CCC)C[C@](C)(OC(C)=O)[C@@H]2[C@@H]1OC(=O)CCCCCCC	8.71
C[C@@H]1CC[C@H]2[C@@H](C)C(=O)O[C@@H]3O[C@@]4(C)CC[C@H]1[C@]32OO4	7.52
COC[C@H]1OC(=O)c2coc3c2[C@@]1(C)C1=C(C3=O)[C@@H]2CC[C@H](O)[C@@]2(C)C[C@@H]1OC(C)=O	48.8
C[C@]12CC[C@H](O)CC1=CC[C@H]1[C@H]3CCC(=O)[C@@]3(C)CC[C@@H]12	98.3
O=[N+]([O-])c1ncc[nH]1	81.7
CC(C)N[C@@H]1CCn2c(=O)[nH]c3cccc(c32)[C@@H]1O	101
CCNC(=O)CC1N=C(c2ccc(Cl)cc2)c2cc(OC)ccc2-n2c(C)nnc21 (centres undefined)	42.1

SMILES	growth, % of control [%]
C#CC1(O)CCC2C3CCC4=CC(=O)CCC4(C)C3CCC21C (centres undefined)	89
CCc1c(C(=O)C(N)=O)c2c(OCC(=O)O)cccc2n1Cc1ccccc1	99.7
CC[C@@]1(O)C(=O)OCc2c1cc1n(c2=O)Cc2cc3ccccc3nc2-1	5.89
C[C@@]12OC(=O)[C@]1([C@@H](O)[C@@H]1C=CCCC1)NC(=O)[C@H]2CCCl	5.21
c1ccc(CCCN2CCN(CCOC(c3ccccc3)c3ccccc3)CC2)cc1	19.2
O=C(Nc1ccncc1)C(=O)c1cn(Cc2ccc(Cl)cc2)c2ccccc12	78.4
C=C[C@@H]1CN2CCC1C[C@@H]2[C@@H](O)c1ccnc2ccccc12 (some centres undefined)	17.3
C[C@@H]1O[C@@H](O[C@@H]2C=C3CC[C@@H]4[C@@H](CC[C@]5(C)[C@H](c6ccc(=O)oc6)CC[C@@]45O)[C@@]3(C)CC2)[C@H](O)[C@H](O)[C@H]1O	94.5
NC1=NC(=O)N2CC12 (centres undefined)	68.6
COc1cc([C@@H]2c3cc4c(cc3[C@@H](O)C3COC(=O)C32)OCO4)cc(OC)c1O (some centres undefined)	66.2
CC(C)(O)C(=O)Nc1ccc([N+](=O)[O-])c(C(F)(F)F)c1	79
CC(C)(C)c1cc(C=C(C#N)C#N)cc(Br)c1O	34.7
C=C1C[C@H]2[C@H]3CCC(=O)[C@@]3(C)CC[C@@H]2[C@@]2(C)C=CC(=O)C=C12	29
C[C@H]1CCCC=CC2C[C@H](O)C[C@@H]2[C@H](O)C=CC(=O)O1 (some centres undefined)	2.99
O=C(Oc1ccc([N+](=O)[O-])cc1)N1CCN(Cc2cccc(Oc3ccccc3)c2)CC1	96.4
CC(N[C@H]1C[C@H]1c1ccccc1)c1ccc2c(c1)OCCO2 (some centres undefined)	60.1
Cc1[nH]nc2ccc(-c3cncc(OC[C@@H](N)Cc4c[nH]c5ccccc45)c3)cc12	8.77
COc1ccc(CC2NCCc3cc(OC)c(OC)cc32)cc1OC (centres undefined)	90.4
CN1CCN(c2ccc([N+](=O)[O-])c3no[n+]([O-])c23)CC1	99.7
